Screening results from PubChem.
SKKanGAS inh: SKKanGAS growth inhibition; actives 1.3% (n = 300,000); S. pyogenes SKKanGAS, kanamycin growth, BacTiter-Glo, 6 h; inhibition, % at 7.5 µM; AID 1662;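 active means mean replicate score, as percent of positive control median, at least 50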;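 further: strain carries kanamycin resistance gene driven by streptokinase promoter and grows in 40 µg/ml kanamycin; loss of luminescence reflects streptokinase promoter inhibition or plain growth inhibition; 0% = median of DMSO wells and 100% = positive control at its reference dose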
tim23-1 inh: growth inhibitors of tim23-1 mutant yeast; S. cerevisiae tim23-1 growth, BacTiter-Glo luminescence, 24 h; actives 1.3% (n = 330,000); inhibition, % at 20 µM;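 active means growth inhibition of the mutant yeast at or above 50%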;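 further: temperature-sensitive mutant grown at 25 °C; plate controls were DMSO-treated mutant yeast for no effect and medium wells lacking yeast for full effect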
NALP3 yeast inh: NALP3 inhibition in yeast | inhibition, % at 10 µM | Yeast reconstituted NLRP3/ASC/caspase-1, beta-gal luminescence, 24 h | actives 0.39% (n = 330,000) | AID 2825;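 active means inhibition of 50% or more; inactive means inhibition below 50%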;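 further: plate controls were induced DMSO wells for no effect and uninduced yeast grown without galactose for full effect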
TIM10 inh: inhibits growth of TIM10 yeast strain; S. cerevisiae TIM10 strain growth, BacTiter-Glo luminescence, 24 h; inhibition, % at 10 µM; actives 1.4% (n = 330,000); AID 463195;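 active means inhibition of 40% or more at the single tested concentration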;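 further: wild-type TIM10 isogenic control strain grown at permissive 25 °C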
tim10-1 inh: inhibits growth of tim10-1 mutant yeast. actives 2.2% (n = 330,000). S. cerevisiae tim10-1 ts strain growth, BacTiter-Glo, 24 h. inhibition, % at 20 µM;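 active means inhibition of at least 40%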;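 further: mutant grown at 25 °C; 0% = DMSO wells with yeast and 100% = wells holding no yeast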
tim10-1 conf: confirmation of tim10-1 mutant yeast growth inhibitors; actives 56% (n = 7,400); AID 463213; inhibition, % at 20 µM; S. cerevisiae tim10-1 ts strain growth, BacTiter-Glo, 24 h; shares compounds with tim10-1 inh;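 active means inhibition of yeast growth at or above a set limit in either of two repeat tests at 20 µM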;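 further: tim10-1 mutant grown at permissive 25 °C to find synthetic lethal compounds; 0% = DMSO yeast wells and 100% = medium wells without yeast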
tim10 confirm: confirmation of TIM10 yeast growth inhibitors | AID 463215 | shares compounds with TIM10 inh | S. cerevisiae tim10 strain growth, BacTiter-Glo luminescence, 24 h | inhibition, % at 10 µM | actives 63% (n = 4,600);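 active means inhibition of yeast growth at or above a set limit in either of two replicates at 10 µM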;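 further: this counterscreen used the strain with wild-type TIM10; 0% = yeast with DMSO and 100% = medium wells lacking yeast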
tim23-1 confirm: confirmation of tim23-1 mutant yeast growth inhibitors; S. cerevisiae tim23-1 growth, BacTiter-Glo luminescence, 24 h; shares compounds with tim23-1 inh; inhibition, % at 20 µM; AID 463218; actives 83% (n = 4,400);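 active means inhibition above about 39% in either of two replicate wells at 20 µM, limit read from the data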;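 further: temperature-sensitive tim23-1 mutant grown at 25 °C; 0% = DMSO wells with yeast and 100% = medium wells without yeast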
* marks the source's active call; other numbers are inactive results; / = no result given. An excerpt weighted towards active compounds, which were near 4.6% of everything screened.

SMILES	SKKanGAS inh	tim23-1 inh	NALP3 yeast inh	TIM10 inh	tim10-1 inh	tim10-1 conf	tim10 confirm	tim23-1 confirm
CC1CCCC(NS(=O)(=O)c2ccc3c(c2)OCCO3)C1C (configuration not stated)	7	52*	36	34	57*	48*	/	59*
CC[C@@H]1C/C=C\Cc2ccccc2[C@H](C(=O)C[C@@H](O)CC(C)=O)OC1=O	/	52*	-10	39	54*	53*	/	49*
Cc1cccc(C(=O)N/N=C/c2coc3ccccc3c2=O)c1	1	50	16	22	8	/	/	/
COC(=O)c1cc(-c2ccc(OC)c(OC)c2)c2c(=O)[nH]c(=O)n(C)c2n1	37	21	12	21	-4	/	/	/
Nc1ccc(N=Nc2ccccc2)c2ccccc12	86*	80*	34	65*	49*	39*	75*	13
COc1cccc(N2CCN(Cc3nc(N)nc(Nc4ccccc4)n3)CC2)c1	34	2	-3	-17	18	/	/	/
CC1CCN(S(=O)(=O)c2ccc(NC(=O)[C@@H]3CCCN3C(=O)c3cccs3)cc2)CC1	/	18	5	19	16	/	/	/
COc1ccc2oc(C(=O)OCC(=O)N(C)c3c(N)n(Cc4ccccc4)c(=O)[nH]c3=O)c(C)c2c1	0	7	10	11	6	/	/	/
O=S(=O)(/N=C(\Sc1ccc(Cl)cc1)c1ccccc1)c1ccccc1	3	55*	4	34	45*	40*	/	81*
CCOc1ccc(C(=O)NC2C(=O)N3C(C(=O)O)=C(COC(C)=O)CSC23)cc1OCC (configuration not stated)	/	-9	7	9	-2	/	/	/
COc1ccc(-c2cc(-c3c(O)c(OC)c4occc4c3OC)[nH]n2)cc1OC	-4	53*	10	36	50*	31*	/	45*
CCOC(=O)c1sc(=NC(=O)c2ccccc2Br)n(C)c1C	-2	11	5	5	2	/	/	/
Cc1ccc(C(=O)NC(=S)NNC(=O)c2ccccc2[N+](=O)[O-])cc1	/	61*	11	47*	47*	42*	61*	49*
O=C(N/N=C/c1ccccc1O)NC12CC3CC(CC(C3)C1)C2	84*	71*	14	29	44*	36*	/	68*
O=C(Cc1c(F)cccc1Cl)Nc1nc2ccccc2s1	9	55*	29	48*	43*	30*	34*	63*
O=C1NC(Cc2ccccc2)c2nc3cc(F)ccc3c(=O)n2-c2ccccc21 (configuration not stated)	/	24	11	12	20	/	/	/
COC(=O)c1ccc2c(c1)C(C)(C)C(/C=C/c1ccccc1O)=[N+]2C	6	66*	45	56*	65*	57*	53*	71*
COc1ccccc1-c1ccc(NC2CCCCC2)nn1	1	52*	17	29	43*	38*	/	41*
CCn1c(SCc2ccccc2)nnc1-c1cccs1	-6	37	14	31	39	/	/	/
O=C(/C=C/c1ccco1)NC(=S)Nc1ccccc1N1CCOCC1	-5	55*	16	43*	50*	27	51*	48*
CCSc1nnc([C@H](Cc2ccccc2)NC(=O)OC(C)(C)C)o1	0	14	4	23	25	/	/	/
COc1ccc(S(=O)(=O)N2CCC(C(=O)c3ccc4c(c3)OCCO4)CC2)cc1	-4	59*	42	60*	55*	55*	55*	55*
Cc1ccc(C(=O)Oc2cc(N)n(S(=O)(=O)c3ccc(F)cc3)n2)cc1	0	52*	10	45*	49*	34*	49*	43*
Cn1cccc1Cc1nnc(SCC(=O)N2CCc3ccccc32)n1-c1ccc(F)cc1	-11	12	4	2	9	/	/	/
CC1C/C(=C/c2ccco2)C(=O)/C(=C/c2ccco2)C1 (configuration not stated)	-1	54*	3	34	54*	32*	/	43*
